Data: PubChem BioAssay (NCI)
Compounds without any hit were thinned out: in the full panel of roughly 83,000, 20% have a hit.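 Interpretation: 100, growth as untreated; towards 0, rising growth inhibition; 0, no net growth; 0 to -100, cell death. Compounds scoring below 10 were considered active.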 Values without a mark were called inactive. Activity calls are given as the source filed them.

Assays:
Experiment in all cases: NCI-60 one-dose screen, 48 h (100 = growth as untreated, 0 = no growth, -100 = all killed)
Details in all cases: 10 µM unless noted
[1] = system: T-47D breast
[2] = system: MDA-MB-435 melanoma
[3] = system: SW-620 colon
[4] = system: MCF7 breast
[5] = system: HCT-116 colon
[6] = system: HCC-2998 colon
[7] = system: KM12 colon

Compound: Clc1ccc(/C=C/c2ccccn2)cc1
- growth [1]: 44.1%
- growth [2]: 105%
- growth [3]: 84.2%
- growth [4]: 25.9%
- growth [5]: 81.6%
- growth [6]: 111%
- growth [7]: 89.8%

Compound: COc1ccc(C)cc1NC(=O)SC(C)C
- growth [1]: 89.7% [100 µM]
- growth [2]: 101% [100 µM]
- growth [3]: 99.8% [100 µM]
- growth [4]: 87% [100 µM]
- growth [5]: 104% [100 µM]
- growth [6]: 98.5% [100 µM]
- growth [7]: 101% [100 µM]

Compound: O=c1cc(Cl)nc2ccccn12
- growth [1]: 103%
- growth [2]: 108%
- growth [3]: 105%
- growth [4]: 91.4%
- growth [5]: 99.6%
- growth [6]: 102%
- growth [7]: 96.6%

Compound: CCCCCCCCCCCCCC/C=C\C(CC(=O)O)C(=O)O (configuration not stated)
- growth [1]: 115%
- growth [2]: 126%
- growth [3]: 103%
- growth [4]: 105%
- growth [5]: 103%
- growth [6]: 102%
- growth [7]: 103%

Compound: NC(=S)c1c(N)n(C2OC(CO)C(O)C2O)c2ncnc(N)c12 (configuration not stated)
- growth [1]: -48.2% (active)
- growth [2]: -46.6% (active)
- growth [3]: -18.3% (active)
- growth [4]: -11.6% (active)
- growth [5]: 5.32% (active)
- growth [6]: 3.23% (active)
- growth [7]: -6.52% (active)

Compound: Cc1[nH]n(-c2ccccc2)c(=O)c1C=NC(=S)C(N)=S
- growth [1]: 102%
- growth [2]: 109%
- growth [3]: 104%
- growth [4]: 100%
- growth [5]: 89.5%
- growth [6]: 102%
- growth [7]: 103%

Compound: NC(=S)N/N=C/c1ccc(OC(=O)COc2ccccc2)cn1
- growth [1]: 41.5%
- growth [2]: 60.2%
- growth [3]: 49%
- growth [4]: 22.9%
- growth [5]: 39.3%
- growth [6]: 31%
- growth [7]: 62.4%

Compound: COc1ccc(NNS(=O)(=O)O)cc1
- growth [1]: 88.6%
- growth [2]: 102%
- growth [3]: 100%
- growth [4]: 92.9%
- growth [5]: 100%
- growth [6]: 110%
- growth [7]: 105%

Compound: C[C@H](CCC[C@H](C)OS(=O)(=O)c1ccccc1)OS(=O)(=O)c1ccccc1
- growth [1]: 100%
- growth [2]: 108%
- growth [3]: 105%
- growth [4]: 101%
- growth [5]: 95.1%
- growth [6]: 120%
- growth [7]: 107%

Compound: CCC12OC(COc3ccccc3)CN1CCN2c1ccccc1 (configuration not stated)
- growth [1]: 90.4% [100 µM]
- growth [2]: 98.6% [100 µM]
- growth [3]: 103% [100 µM]
- growth [4]: 92.5% [100 µM]
- growth [5]: 102% [100 µM]
- growth [6]: 115% [100 µM]
- growth [7]: 98.9% [100 µM]

Compound: Cc1ccnc(Nc2nc3ccccc3[nH]2)n1
- growth [1]: 86.5%
- growth [2]: 107%
- growth [3]: 99.3%
- growth [4]: 98.8%
- growth [5]: 103%
- growth [6]: 112%
- growth [7]: 118%

Compound: O=C(OCC1CCCO1)c1ccc([N+](=O)[O-])cc1 (configuration not stated)
- growth [1]: 84.8%
- growth [2]: 109%
- growth [3]: 91.8%
- growth [4]: 95.6%
- growth [5]: 103%
- growth [6]: 117%
- growth [7]: 109%

Compound: C(=C\c1ccncc1)/c1ccncc1
- growth [1]: 129%
- growth [2]: 110%
- growth [3]: 104%
- growth [4]: 128%
- growth [5]: 115%
- growth [6]: 99.3%
- growth [7]: 112%

Compound: CC(=O)Nc1ccc(C(=O)c2ccc(S(=O)(=O)Nc3ccccc3)cc2)cc1
- growth [1]: 99.2%
- growth [2]: 101%
- growth [3]: 103%
- growth [5]: 75.4%
- growth [6]: -97.1% (active)
- growth [7]: 108%

Compound: C=CC(=O)OC1CCC(C(C)(C)CC)CC1 (configuration not stated)
- growth [1]: 112%
- growth [2]: 103%
- growth [4]: 96%
- growth [5]: 104%
- growth [6]: 110%

Compound: CCOc1ccccc1NC(=O)CCl
- growth [1]: 75.3%
- growth [2]: 83.9%
- growth [3]: 98.4%
- growth [4]: 46.6%
- growth [5]: 75.8%
- growth [6]: 110%
- growth [7]: 97.1%

Compound: C=CCN1CCCC1=O
- growth [1]: 100%
- growth [2]: 101%
- growth [4]: 99.6%
- growth [5]: 106%
- growth [6]: 128%
- growth [7]: 110%

Compound: Cn1c2ccccc2c2nnc(NCCCCO)nc21
- growth [1]: 76.5%
- growth [2]: 110%
- growth [3]: 93%
- growth [4]: 59.2%
- growth [5]: 90.1%
- growth [6]: 98%
- growth [7]: 94.8%

Compound: CC(=O)N(CCCCCCN(C(C)=O)C(C)=O)C(C)=O
- growth [1]: 101% [100 µM]
- growth [2]: 98.5% [100 µM]
- growth [3]: 108% [100 µM]
- growth [4]: 87.8% [100 µM]
- growth [5]: 101% [100 µM]
- growth [6]: 114% [100 µM]
- growth [7]: 99.2% [100 µM]

Compound: Cc1ccc(OC(=O)c2ccccc2)cc1
- growth [1]: 108%
- growth [2]: 112%
- growth [3]: 111%
- growth [4]: 97.4%
- growth [5]: 105%
- growth [6]: 107%
- growth [7]: 108%

Compound: Cc1nc(O)cc(=O)[nH]1
- growth [1]: 113%
- growth [2]: 126%
- growth [3]: 109%
- growth [4]: 101%
- growth [5]: 113%
- growth [6]: 110%
- growth [7]: 110%

Compound: Cc1ccc(NC(=O)c2ccccc2Cl)cc1
- growth [1]: 112%
- growth [2]: 109%
- growth [3]: 109%
- growth [5]: 114%
- growth [6]: 124%
- growth [7]: 105%

Compound: CCC(=O)Oc1ccc2ccccc2c1
- growth [1]: 74.9%
- growth [2]: 101%
- growth [3]: 85.7%
- growth [4]: 101%
- growth [5]: 102%
- growth [6]: 88.7%
- growth [7]: 99.6%

Compound: Cn1c(=O)c2[nH]c(CCCCC(=O)O)nc2n(C)c1=O
- growth [1]: 113%
- growth [2]: 110%
- growth [3]: 101%
- growth [5]: 106%
- growth [6]: 111%
- growth [7]: 106%

Compound: C=C1CC2(OC1=O)C(=O)N(C)c1ccc(I)cc12 (configuration not stated)
- growth [1]: -82.6% (active)
- growth [2]: -64.8% (active)
- growth [3]: -76.3% (active)
- growth [4]: -66.8% (active)
- growth [5]: -92.6% (active)
- growth [6]: -89.3% (active)
- growth [7]: 2.99% (active)

Compound: CCOC(=O)CO
- growth [1]: 97.7%
- growth [2]: 104%
- growth [3]: 110%
- growth [4]: 97.5%
- growth [5]: 102%
- growth [6]: 103%
- growth [7]: 109%

Compound: N#C/C(=C\c1ccc(C#N)cc1)C(=O)c1ccccc1
- growth [1]: 65.4%
- growth [2]: 107%
- growth [3]: 109%
- growth [5]: 97.8%
- growth [6]: 104%
- growth [7]: 107%

Compound: Cc1onc(-c2c(F)cccc2Cl)c1-c1ncc(-c2ccc(Br)cc2)o1
- growth [1]: 29.6%
- growth [2]: 40.8%
- growth [4]: 20.9%
- growth [5]: 17.8%
- growth [6]: 58.6%
- growth [7]: 36.4%

Compound: Oc1cccnc1CN1CCCC1
- growth [1]: 95.2%
- growth [2]: 107%
- growth [3]: 105%
- growth [4]: 93.9%
- growth [5]: 116%
- growth [7]: 113%

Compound: O=C1Nc2ccccc2/C1=C\c1ccccc1O
- growth [1]: 71.9%
- growth [2]: 82.4%
- growth [3]: 95.8%
- growth [4]: 65.5%
- growth [5]: 86.3%
- growth [6]: 94.5%
- growth [7]: 82.3%

Compound: O=C1C=Cc2ccccc2/C1=C/c1[nH]c(=O)[nH]c1O
- growth [1]: 39.6%
- growth [2]: -6.05% (active)
- growth [3]: 22%
- growth [5]: 17.2%
- growth [6]: 54.1%
- growth [7]: 40.2%

Compound: Cc1ccc(NCN2C(=O)c3ccccc3C2=O)c(C)n1
- growth [1]: 119%
- growth [2]: 105%
- growth [3]: 108%
- growth [4]: 112%
- growth [5]: 101%
- growth [6]: 106%
- growth [7]: 99.5%

Compound: CCOc1ccc(NC(=S)N2CCC(CCCC3CCN(C(=S)Nc4ccc(OCC)cc4)CC3)CC2)cc1
- growth [1]: 67.8%
- growth [2]: 90.4%
- growth [3]: 98.3%
- growth [4]: 84.1%
- growth [5]: 84.5%
- growth [6]: 85.6%
- growth [7]: 90.6%

Compound: O=Cc1c(O)c2ccccc2[nH]c1=O
- growth [1]: 106%
- growth [2]: 118%
- growth [3]: 93.8%
- growth [4]: 95.7%
- growth [5]: 89.4%
- growth [7]: 139%

Compound: C/C(O)=C(/C=N/C(=S)Nc1ccccc1)C(=O)Nc1ccccc1C
- growth [1]: 79.6%
- growth [2]: 111%
- growth [3]: 106%
- growth [4]: 94.9%
- growth [5]: 109%
- growth [6]: 109%
- growth [7]: 100%

Compound: Nc1cc2ccccc2c(O)c1O
- growth [1]: -0.96% (active)
- growth [2]: -81.1% (active)
- growth [4]: -43.2% (active)
- growth [5]: -66.9% (active)
- growth [6]: 113%
- growth [7]: 62.3%

Compound: CC(=O)c1ccc(C)cc1
- growth [1]: 120%
- growth [2]: 112%
- growth [3]: 106%
- growth [5]: 105%
- growth [6]: 105%
- growth [7]: 106%

Compound: O=Cc1ccc(Cl)c(Cl)c1
- growth [1]: 115%
- growth [2]: 110%
- growth [3]: 118%
- growth [5]: 107%
- growth [6]: 97.2%
- growth [7]: 113%

Compound: Cc1nc(C)c(C(=O)O)cc1C(=O)O
- growth [1]: 122%
- growth [2]: 110%
- growth [3]: 109%
- growth [4]: 109%
- growth [5]: 111%
- growth [6]: 101%
- growth [7]: 117%

Compound: Cc1cccc(-[n+]2noc(N)n2)c1
- growth [1]: 59%
- growth [2]: 83.7%
- growth [3]: 86.3%
- growth [4]: 76%
- growth [5]: 82.2%
- growth [6]: 79%
- growth [7]: 70.2%

Compound: O=C(CCl)Oc1ccc([N+](=O)[O-])cc1
- growth [1]: 105%
- growth [2]: 107%
- growth [3]: 113%
- growth [5]: 110%
- growth [6]: 102%
- growth [7]: 107%
